The list is not random: actives were taken first. Their share in the collection is about 7.3%.
FLuc modulator – inhibits or activates purified firefly luciferase, miR-21 counter-screen | Potency, µM (doses to about 57.5 µM), for inactives: at the top dose activity change, negative = inhibition, most hits filed as inhibitors | hit rate 6.9% among 360,000 | purified FLuc, Km substrates, luminescence inhibition;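 note: plate controls were vehicle for no effect and reference inhibitor for full effect; nearly all actives have a fitted effect of over 55% in size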
Target sequence (P08659 whole entry, looked up): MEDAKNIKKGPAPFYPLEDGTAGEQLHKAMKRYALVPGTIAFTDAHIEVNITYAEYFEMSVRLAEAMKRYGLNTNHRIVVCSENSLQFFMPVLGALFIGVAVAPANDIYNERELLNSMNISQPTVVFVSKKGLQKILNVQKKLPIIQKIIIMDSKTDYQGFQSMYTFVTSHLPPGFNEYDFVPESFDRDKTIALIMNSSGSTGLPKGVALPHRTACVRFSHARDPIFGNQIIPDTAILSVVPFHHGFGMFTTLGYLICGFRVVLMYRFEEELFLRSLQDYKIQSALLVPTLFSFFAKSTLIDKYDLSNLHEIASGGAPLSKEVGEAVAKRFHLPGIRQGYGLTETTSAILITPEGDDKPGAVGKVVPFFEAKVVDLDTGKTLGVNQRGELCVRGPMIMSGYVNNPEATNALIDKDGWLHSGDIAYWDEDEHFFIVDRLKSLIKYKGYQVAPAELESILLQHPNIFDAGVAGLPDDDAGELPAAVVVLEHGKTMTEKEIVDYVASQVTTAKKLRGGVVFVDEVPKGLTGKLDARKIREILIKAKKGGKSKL
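Biochemical qHTS of compounds, final roughly 60 µM downward over six points, against 10 nM purified firefly luciferase using Km concentrations of substrates (10 uM D-luciferin, 10 uM ATP) in Tris acetate pH 7.5 buffer; luminescence output.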
ELG1 genotoxic – inducers of genotoxicity in HEK293T ELG1-luciferase cells. Potency, µM (titrated, usually from 46 µM), inactives show at the highest dose activity change, positive = activation, actives largely listed as activators. hit rate 1.3% among 330,000. HEK293T ELG1-luciferase reporter, luminescence, 16 h. AID 504466; note: % of control where 0% means no effect; nearly all actives have a fitted effect of over 60% in size
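HEK293T cells expressing luciferase-tagged ELG1 were exposed to compound or DMSO vehicle for 16 hr at 37 °C and 5% CO2. Luciferase activity was then measured with ONE-Glo after 30 min at room temperature.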
Rab9 prom act – Rab9 promoter activation. Huh7 Rab9 promoter-luciferase reporter, luminescence, 24 h. Potency, µM (titrated, usually from 9.22 µM), for the others: at the highest dose activation, negative = inhibition, usual class: activators. hit rate 2.8% among 320,000; note: % of control where 0% means no effect; nearly all actives have a fitted effect of over 60% in size
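Huh7 cells stably carrying a Rab9 promoter-luciferase reporter, 1500 cells per well in OP-MEM I with 10% FBS, treated with compound 24 hours at 37C. Luciferase activity read by luminescence after 10 minutes with Amplite reagent.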
NPC1 prom act – activators of NPC1 promoter. hit rate 2.4% among 320,000. Huh7 NPC1 promoter luciferase reporter, 24 h. Potency, µM (highest dose often 9.22 µM), for the others: top-dose activation, most hits filed as activators. AID 485313; note: % of control where 0% means no effect; nearly all actives have a fitted effect of over 60% in size
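NPC1 promoter–luciferase Huh7 cells; 24 h compound; luminescence.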
KinaseGlo FLuc – counter-screen: inhibitors of Kinase-Glo firefly luciferase. Q27757. hit rate 0.28% among 200,000. Potency, µM (doses to about 38.3 µM), for inactives: top-dose activity change, negative = inhibition, hits mostly inhibitors. Kinase-Glo luciferase, ATP luminescence, 8 min. AID 1379; note: % is set by controls: 0 for no effect and ±100 for the full control effect; nearly all actives have a fitted effect of over 60% in size
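Inhibition of Kinase-Glo luciferase light generation was assessed at 10 uM ATP in pH 7.2 imidazole buffer, with luminescence measured after eight minutes at ambient temperature.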
SMN2 splice up – SMN2 splice variant enhancement | Potency, µM (titrated, usually from 46.1 µM), inactives show top-dose activity change, positive = activation, most hits filed as activators | HEK293 SMN2-luciferase splicing reporter, luminescence, 30-36 h | hit rate 2.8% among 210,000; note: % of control where 0% means no effect; nearly all actives have a fitted effect of over 55% in size
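HEK293 cells carry an SMN2 […]–luciferase reporter in which exon 7 inclusion puts luciferase in frame. Cells were plated 10-12 h before compound addition, then incubated 30-36 h at 37C. ONE-Glo luminescence was read; sodium butyrate at 4.5 mM final served as control.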
Active calls of the source: *; ? = inconclusive; / = no result shown; [ ] = another dose, or the depositor's remark. Calls come from the whole dose curve; as a rule, active = well fitted curve in the direction sought with a large enough effect; inconclusive = small, poorly fitted or top-dose-only effect, or another doubt; inactive = no such curve, though single readings can be large; an effect the other way counts as inactive or inconclusive. Potency is the fitted concentration of half-maximal effect.

SMILES | FLuc modulator | ELG1 genotoxic | Rab9 prom act | NPC1 prom act | KinaseGlo FLuc | SMN2 splice up
COc1ccc2nc(-c3ccccc3)cc(C(=O)OCC(=O)N3CC(C)OC(C)C3)c2c1 (configuration not stated) | 19µM* | -6% | -5% | -10% | / | /
COc1cccc(CCNC(=O)c2cnc3sc(N4CCCCCC4)nn3c2=O)c1 | 1% | / | / | / | / | 15%
COc1cccc(C(=O)CSc2nnc(-c3cc(OC)cc(OC)c3)o2)c1 | 1% | 1% | -5% | -5% | -3% | 1%
Cc1ccc(CCNC(=O)c2cccc(Nc3nc4ccccc4nc3-n3nc(C)cc3C)c2)cc1 | -6% | / | / | / | / | -2%
O=C(Nc1nnc(-c2ccco2)o1)c1ccc2ccccc2c1 | ? | ? | -4% | 2% | -4% | -1%
Cn1nccc1C(=O)NC(=S)Nc1cc(Cl)cc(Cl)c1 | 0% | 2% | -7% | -5% | / | /
CCc1ccc(C(=O)CSc2nc3cc(S(=O)(=O)N4CCOCC4)ccc3n2CC)cc1 | 13µM* | 5% | 1% | 4% | 4% | -8%
O=C(NCCc1ccccc1)c1ccccc1F | ? | ? | 0.28µM* | 0.63µM* | -15% | /
CS(=O)(=O)c1ccc(C(=O)Nc2cccc(-c3nc4ccccc4[nH]3)c2)cc1 | 24µM* | -4% | 1% | -8% | / | /
COc1ccc(/C=N/NC(=O)c2cccc(NC(=O)c3ccccc3Cl)c2)cc1OC | ? | -6% | -3% | 4% | 0% | -10%
N#Cc1cccc(NC(=O)CCNS(=O)(=O)c2ccc3c(c2)CCN3C(=O)C2CC2)c1 | 0% | / | / | / | / | /
CCCCOc1ccc(CNC(=O)c2cc3n(n2)CCCN(Cc2ccc(C)cc2)C3=O)cc1 | -19% | / | / | / | / | /
COc1ccc(-n2nc(C(=O)NCC(=O)N3CCN(C)CC3)c3ccccc3c2=O)cc1 | 15µM* | 4% | 0% | -3% | / | /
Cc1cc(C)c2oc(-c3ccc(C)c(NC(=O)/C=C/c4ccco4)c3)nc2c1 | 21µM* | / | / | / | / | -9%
Cc1cc(C)c(NC(=O)CN2C(=O)c3cccnc3Oc3ccc(C)cc32)c(C)c1 | 2% | / | / | / | / | /
O=[N+]([O-])c1ccc(/C=C/c2ccc3cccc(O)c3n2)cc1 | 2.4µM* | ? | ? | ? | / | /
O=C(Nc1cccc2ccccc12)c1ccc(OC(=S)N2CCOCC2)cc1 | 11µM* | -5% | 2% | 0% | 1% | 24%
Cc1cc(NC(=O)C2CC2)n(-c2nc3ccccc3s2)n1 | 15µM* | 7% | 18% | -1% | 0% | 0%
CC(=O)c1cccc(NC(=O)c2ccccc2-c2ccccc2C(=O)O)c1 | 2% | -5% | -11% | 5% | / | /
O=C(Nc1ccccc1Cl)c1ccccc1Cl | -16% | 11% | 0% | 0% | 0% | -15%
CCc1ccc(NC(=O)CSc2ccc3nc(-c4ccc(OC)cc4)cn3n2)cc1 | 2.7µM* | / | / | / | / | /
CS(=O)(=O)c1ccc2nc(NC(=O)c3cccs3)sc2c1 | 0.67µM* | 0.92µM* | 0.4µM* | 0.4µM* | ? | 2.2µM*
COc1ccc(OC)c(NC(=O)c2cc3ccccc3cc2OC)c1 | 24µM* | 2% | 7% | 2% | / | /
O=C(Nc1ccccc1)Nc1nc(-c2ccccc2)cs1 | ? | 2% | 23% | 22% | / | /
c1ccc(-c2nnnn2-c2ccccc2)cc1 | 1% | 0% | 3% | 0% | / | /
SMILES | FLuc modulator | ELG1 genotoxic | Rab9 prom act | NPC1 prom act | KinaseGlo FLuc | SMN2 splice up
O=[N+]([O-])c1ccc2c(c1)nc1n2CCN(C2CCCCC2)C1 | 15µM* | ? | 2.5µM* | ? | 1% | 14µM*
COc1ccccc1-c1nnc(C2CCN(C(=O)c3cccc(Cl)c3)CC2)o1 | -2% | / | / | / | / | -13%
CC(=O)Nc1ccc(S(=O)(=O)Nc2nc3ccc(C)cc3s2)cc1 | -2% | 4% | -2% | -4% | 3% | -1%
COc1ccccc1NC(=O)C(=O)Nc1ccc2c(c1)N(C(=O)C1CC1)CCC2 | -6% | 21% | 26% | 29% | / | /
O=c1oc(-c2ccco2)nc2sc3c(c12)CCCC3 | 1.5µM* | 0% | -3% | 11% | ? | 14µM*
Cc1cccc(OCC(=O)Nc2ccc(Cl)c(-c3nc4ncccc4o3)c2)c1C | 1% | / | / | / | / | 3%
O=C(OCC(=O)c1ccc(Cl)s1)c1cnccn1 | 19µM* | 2% | 8% | -5% | / | /
c1ccc(-c2noc(-c3ccc4ccccc4c3)n2)cc1 | 0.27µM* | ? | -15% | -17% | -14% | -9%
CCOC(=O)C1CCCN(C(=O)CCC(=O)Nc2ccc3nc(N4CCOCC4)cc(C)c3c2)C1 (configuration not stated) | 17µM* | ? | ? | ? | / | /
CCOC(=O)c1ccc(NC(=O)Cn2nnc3ccccc32)cc1 | 11µM* | ? | 2.8µM* | 3.5µM* | 0% | -4%
C=CCc1ccc(OCCn2cccc2C=O)c(OC)c1 | 17µM* | 15% | ? | ? | -5% | -9%
CCOc1ccc(C(=O)N2CCN(Cc3cc(=O)n4nc(-c5ccccc5Cl)sc4n3)CC2)cc1 | -8% | / | / | / | / | /
CC(N)(C(=O)O)c1cccc(CC(=O)O)c1 (configuration not stated) | / | / | / | / | / | 0%
COc1ccc(CNc2ncnc3c2cnn3-c2ccc(Cl)cc2)cc1 | -5% | / | / | / | / | /
c1ccc2c(c1)oc1c(N3CCN(Cc4ccc5c(c4)OCO5)CC3)ncnc12 | 17µM* | 18µM* | -12% | 0% | -1% | -67%
CCc1c(C)c2cc3c(c(C)c2oc1=O)OCN(CCc1ccccc1F)C3 | ? | / | / | / | / | 24%
C#C[C@@]1(O)CC[C@@H]2[C@@H]3CCC4=CC(=O)CC[C@@H]4[C@H]3CC[C@]21C | / | / | / | / | 4%[17.1 µM] | 2%[20.6 µM]
[N-]=[N+]=N[C@@H]1[C@H](O)[C@H](CO)O[C@@H]1n1cnc2c(N)ncnc21 | / | / | / | / | -6%[7.66 µM] | -8%[9.22 µM]
COc1cccc(/C=N/Nc2ncccc2[N+](=O)[O-])c1OC | 0.3µM* | 0.29µM* | -5% | ? | / | /
O=C(NC1CCCCC1)c1ccc(Cc2nc3ccccc3[nH]2)cc1 | / | / | / | / | -1% | /
CCCCCc1ccc(-c2ccc(/C=C/C(N)=O)cc2)nc1 | 4.8µM* | 16% | ? | ? | 0% | -1%
CCNC(=O)C1CCCN(c2nn3cc(-c4ccc(C)cc4)nc3s2)C1 (configuration not stated) | 1.2µM* | / | / | / | / | /
O=C(OCC#CCNc1nnc(-c2cccc3ccccc23)o1)c1cccs1 | 3% | / | 2% | -2% | / | /
Oc1ccccc1C1=NN(c2ccccc2)C(c2ccc(F)cc2)C1 (configuration not stated) | -4% | -5% | 2% | 1% | / | /
Cc1cc(C)n2c(Nc3ccc(C(C)C)cc3)c(-c3ccsc3)nc2n1 | 11µM* | / | / | / | / | 1%
COc1ccc(/C=C/C(=O)Nc2cc(C)on2)cc1 | ? | 14% | 1.6µM* | 2.8µM* | 1% | 10µM*

Screening results (PubChem BioAssay)
